D1 potentiator: enhances dopamine response at the human D1 receptor; P21728; HEK293 TREx D1 cells, calcium flux, dopamine EC20 potentiation; potentiation, % at 10 µM; 0.036% of 360,000 active; in the data active = potentiation above about 30%; also: 0% is about no effect
Target sequence (P21728 whole entry, looked up): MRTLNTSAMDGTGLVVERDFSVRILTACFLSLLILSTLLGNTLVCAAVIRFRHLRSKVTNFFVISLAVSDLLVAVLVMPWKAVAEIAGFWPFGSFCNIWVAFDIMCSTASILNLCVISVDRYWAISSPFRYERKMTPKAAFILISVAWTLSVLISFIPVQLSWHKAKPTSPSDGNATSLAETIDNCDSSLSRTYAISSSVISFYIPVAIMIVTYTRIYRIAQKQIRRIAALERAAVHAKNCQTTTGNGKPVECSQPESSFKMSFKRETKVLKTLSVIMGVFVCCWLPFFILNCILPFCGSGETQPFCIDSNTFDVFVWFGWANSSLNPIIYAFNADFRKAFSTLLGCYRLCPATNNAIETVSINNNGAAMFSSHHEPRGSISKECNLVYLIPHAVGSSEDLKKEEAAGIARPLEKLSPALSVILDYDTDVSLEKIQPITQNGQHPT
D1 antagonist: blocks dopamine activation of the human D1 receptor | 3.2% of 360,000 active | HEK293 TREx D1 cells, calcium flux, dopamine EC80; stronger effect = lower value | activity change, negative = inhibition, % at 10 µM; in the data active = activity change below about -30%; also: % is scaled to controls: 0 for no effect and ±100 for the full control effect
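Cells carrying a force-coupled, tetracycline-inducible human D1 receptor report calcium flux. Each well gets a 10 s baseline, compound with 180 s monitoring, then an EC80 dopamine stimulus with a second 180 s kinetic read.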
D3 ag: activates the human D3 dopamine receptor. P35462. D3R DiscoveRx beta-arrestin cells, luminescence, 90 min. max activation, %. 0.58% of 410,000 active; in the data active = max activation above about 30%; also: 0% is about no effect
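Cells at 1500/well, incubated overnight, then treated with pinned compounds (dopamine as control) for 90 min at 37 degrees C. DiscoveRx reagent added for 30 - 60 minutes at room temperature; luminescence read.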
D1 agonist: human D1 receptor agonism; P21728; HEK293 T-REx D1 cells, calcium flux, agonist mode; activation, % at 2 µM; 1% of 360,000 active; AID 504660; in the data active = activation above about 30%; also: 0% is about no effect
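Agonism was scored from calcium flux recorded over 180 s (1 read/s) after pintool compound addition, following a 10-cycle baseline. Cells were inducible force-coupled HEK293 TREx D1, plated overnight at 30 C and loaded with no-wash calcium dye.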
D3 antag: D3 dopamine receptor (human) antagonism | P35462 | D3R cells, DiscoveRx beta-arrestin luminescence, antagonist mode; stronger effect = lower value | max response, negative = inhibition, % | 2.5% of 360,000 active | AID 652054; in the data active = max response below about -50%; also: % is scaled to controls: 0 for no effect and ±100 for the full control effect
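Cells plated overnight at 1500 cells/well, then exposed to library compounds with dopamine controls for 90 minutes at 37 degrees C. DiscoveRx reagent added for 30–60 minutes at room temperature; luminescence read, quantitative HTS format.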
Starred values were filed as active, the others as inactive; nt = not tested or not shown. Rows were chosen to be rich in hits. Some 6.1% of all compounds tested hit in one or more screens of this group.

SMILES	D1 potentiator	D1 antagonist	D3 ag	D1 agonist	D3 antag
COc1ccc(N2CCN(C(=O)CCC(=O)N3CCOc4ccc(C)cc43)CC2)cc1	-3.5	-34.0*	-0.3	5.6	-0.8
CC(=O)c1ccc(OC2(C)CCN(Cc3cccn3-c3nccs3)C2)cc1 (stereo not given)	nt	nt	3.5	nt	9.4
O=C(NCCCN1CCOCC1)c1ccc(CSc2ccc(Cl)cc2)cc1	-13.8	-35.4*	-14.3	23.7	8.6
O=C(CSc1nc2ccccc2n1Cc1ccccc1Cl)NCc1ccccc1	0.7	-1.3	-19.4	2.1	nt
Cc1ccccc1CN1CCC(CNc2ncnc3onc(-c4ccc(Cl)cc4)c23)CC1	0.5	-11.3	-3.2	1.8	nt
O=[N+]([O-])c1cccc(OCCCN2CCC(Cc3ccccc3)CC2)c1	nt	nt	-20.6	nt	-101.3*
Cc1cc(Cl)ccc1OCCCC(=O)NC1CCN(C)CC1	-14.7	-41.9*	-17.5	22.6	-16.4
COc1ccc(C(=O)Nc2ccc(-c3n[nH]c(=S)o3)cc2)cc1OC	-8.6	6.3	-0.5	2.9	-4.3
Cc1c(C(=O)N2CCC[C@H]2C(N)=O)oc2c(F)cccc12	-0.1	-3.2	-3.8	-0.1	10.2
CS(=O)(=O)Nc1ccc(-c2ccc3nccn3c2)cc1	nt	nt	0.9	nt	-2.4
Clc1cccc(C2Nc3cccc4cccc(c34)N2)c1Cl	-12.2	-35.8*	-5.5	2.0	3.3
Cc1ccccc1OCCN1CCC(Cc2ccccc2)CC1	-10.5	nt	-13.4	4.0	-90.7*
CC(=O)c1ccc(N2C(=O)N(Cc3ccc(F)cc3)c3ccccc3S2(=O)=O)cc1	-2.6	8.0	49.5*	5.9	nt
Fc1ccc(C2Nc3cccc4cccc(c34)N2)cc1	-3.4	4.1	-3.6	3.3	-74.9*
CNS(=O)(=O)c1cc(-c2nnc(Nc3ccc(NC(C)=O)cc3)c3ccccc23)ccc1C	-1.2	5.8	-17.9	0.9	-16.9
CC(=O)c1c(N=CN(C)C)nc(C)nc1-c1ccccc1	-3.4	17.4	-1.0	0.1	10.1
CC(C)Cn1c(SCc2nc3ccccc3c(=O)[nH]2)nc2ccccc2c1=O	-7.1	9.2	45.9*	2.1	14.1
C[C@@H]1CN([C@@H](C)CO)C(=O)c2cc(Br)cnc2O[C@H]1CN(C)C(=O)c1ccccc1F	nt	nt	1.6	nt	1.8
Cc1ccc(NC(=S)NC2CCN(Cc3ccccc3)CC2)cc1C	-11.6	-82.3*	-0.1	21.2	-52.5*
CCOC(=O)c1[nH]c(C)c(C(=O)OCC)c1C	nt	9.0	-1.9	2.3	-20.2
CCOc1ccc(N2C(=O)C3CCCN3C2=O)cc1 (stereo not given)	7.8	-16.6	5.3	-0.2	17.6
CN(C)c1ccc(O)c2c1CC1CC3[C@@H](N(C)C)C(=O)C(C(N)=O)=C(O)[C@]3(O)C(=O)C1=C2O (stereo not given in full)	2.1	-6.8	3.9	-0.6	-8.3
CC(C)CNC(=O)C1(C)CCCN1C(=O)C(C)(C)Oc1ccc(Cl)cc1 (stereo not given)	nt	nt	-21.3	nt	-100.4*
CCc1cccc(C)c1Nc1c(-c2ccc(N3CCOCC3)cc2)nc2ncccn12	-0.6	11.2	1.8	32.2*	nt
S=C(NCCc1ccc(Cl)cc1)NC1CCCC1	-16.1	-4.3	-8.6	11.1	-17.3
Cc1ccc(N2C(=O)CC(N3CCN(C4CCc5ccccc5C4)CC3)C2=O)cc1 (stereo not given)	-11.4	-6.8	-13.9	4.7	-54.8*
CC(C(=O)N1CCOCC1)(c1ccccc1)c1ccccc1	-9.1	-34.3*	0.7	0.4	-18.6
C=C(C)Cn1c(NCCOC)nc2c1c(=O)[nH]c(=O)n2C	4.4	-39.6*	5.4	-0.6	11.6
COc1ccccc1NC(=O)N1CCCC(CNC(=O)c2ccccc2Cl)C1 (stereo not given)	-0.4	21.4	1.6	1.6	-2.4
Cc1ccc(Cl)cc1N1CCN(S(=O)(=O)c2ccc3[nH]c(=O)c(=O)[nH]c3c2)CC1	-2.1	-6.8	-8.0	25.2	-18.9

High-throughput results: PubChem, National Center for Advancing Translational Sciences (NCATS)
